Source: PubChem BioAssay (National Center for Advancing Translational Sciences (NCATS))
An excerpt weighted towards active compounds, which were near 2.8% of everything screened.
ATXN viability – Viability Counterscreen for Primary qHTS for Inhibitors of ATXN expression; S2 cells (HEK-293 line with an ATXN2-luciferase reporter) viability, CellTiter-Fluor protease fluorescence, 24 h; actives 0.49% (n = 400,000); Potency, µM (series often up to 56.7 µM), usual class: cytotoxic; note: potency is the fitted concentration of half-maximal effect; nearly all actives have a fitted effect of over 40% in size
ATXN2 expr inh – Primary qHTS for Inhibitors of ATXN expression | HEK-293 ATXN2-luciferase reporter, luminescence, 24 h | Potency, µM (series often up to 57 µM), inactives show at the highest dose activity change, negative = inhibition, actives largely listed as inhibitors | actives 0.72% (n = 360,000) | AID 1745845, 2022; note: potency is the fitted concentration of half-maximal effect; % is set by controls: 0 for no effect and ±100 for the full control effect; nearly all actives have a fitted effect of over 55% in size
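qHTS (up to 57 uM final) was run with 24 h compound exposure of reporter cells at 37 °C. Each well was multiplexed: SteadyGlo luminescence measured ATXN2-luciferase expression after a fluorogenic Gly-Phe-AFC viability readout (25 uM final).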
HepG2 tox – qHTS for Inhibitors of TGF-b: Cytotox Counterscreen; HepG2 CAGA-GFP viability, ATP luminescence, 18 h; Potency, µM (titrated, usually from 46.1 µM), for inactives: top-dose activity change, negative = cytotoxicity, most hits filed as cytotoxic; actives 0.76% (n = 410,000); note: potency is the fitted concentration of half-maximal effect
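HepG2 CAGA-GFP cells (1000/well, DMEM with 1% FBS) received compound, then TGF-beta at 500 pg/mL final, and were incubated 18 hours at 37 degrees C. Viability was read by CellTiter-Glo luminescence. Media-only wells were set as complete cell-killing and DMSO as no toxicity.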
CtBP-E1A blk – qHTS Assay for Inhibitors of the CtBP/E1A Interaction. AlphaScreen GST-E1A/His-CtBP binding, 1536-well; hits give low values. activity change, % (concentration not given with the values). actives 0.49% (n = 340,000). CtBP / adenovirus E1A interaction (AlphaScreen); in the data active = activity change below about -65%; inconclusive = mostly about -30% to -63%; note: % is set by controls: 0 for no effect and ±100 for the full control effect
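Homogeneous bead-based format: GST-tagged E1A captured on glutathione donor beads, His-tagged CtBP on nickel acceptor beads; compounds precede bead addition by 2 h at 37 °C.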
Six1-Eya2 blk – qHTS Assay for Inhibitors of the Six1/Eya2 Interaction. AlphaScreen GST-Six1/His-Eya2 binding, biochemical; hits give low values. activity change, % (test concentration not listed). actives 0.56% (n = 360,000). AID 651725, 2012; in the data active = activity change below about -65%; inconclusive = mostly about -30% to -63%; note: % is set by controls: 0 for no effect and ±100 for the full control effect
Target sequence (O00167 whole entry, looked up): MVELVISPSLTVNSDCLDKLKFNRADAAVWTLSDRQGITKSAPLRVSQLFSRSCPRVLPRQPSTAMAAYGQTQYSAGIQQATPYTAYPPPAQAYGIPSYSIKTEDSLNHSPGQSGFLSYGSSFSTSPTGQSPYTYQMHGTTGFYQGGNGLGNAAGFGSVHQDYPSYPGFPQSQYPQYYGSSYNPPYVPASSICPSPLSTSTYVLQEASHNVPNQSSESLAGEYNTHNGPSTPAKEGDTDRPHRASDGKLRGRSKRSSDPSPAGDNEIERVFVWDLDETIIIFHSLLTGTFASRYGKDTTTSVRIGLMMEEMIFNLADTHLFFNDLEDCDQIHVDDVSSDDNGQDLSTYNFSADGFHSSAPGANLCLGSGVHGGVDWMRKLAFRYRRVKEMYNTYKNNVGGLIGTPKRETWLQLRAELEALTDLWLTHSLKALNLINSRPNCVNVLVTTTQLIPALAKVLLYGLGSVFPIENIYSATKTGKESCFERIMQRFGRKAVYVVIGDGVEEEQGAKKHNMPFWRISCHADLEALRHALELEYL
Target sequence (Q15475 whole entry, looked up): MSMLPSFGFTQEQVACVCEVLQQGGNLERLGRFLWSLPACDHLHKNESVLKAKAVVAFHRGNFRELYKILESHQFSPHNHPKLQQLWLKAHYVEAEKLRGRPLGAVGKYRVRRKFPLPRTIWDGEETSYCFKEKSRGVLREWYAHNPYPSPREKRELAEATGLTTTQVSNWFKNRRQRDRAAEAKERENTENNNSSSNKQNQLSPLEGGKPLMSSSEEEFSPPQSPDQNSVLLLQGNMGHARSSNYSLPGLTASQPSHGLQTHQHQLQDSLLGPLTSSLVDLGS
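Compounds are tested against tagged Six1 and Eya2 proteins bridged by glutathione donor and nickel acceptor beads; after a one-hour incubation at 37 °C without light, AlphaScreen emission is recorded.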
TGFb inhibitor – qHTS for Inhibitors of TGF-b; actives 1.2% (n = 410,000); HepG2 CAGA-GFP TGF-b/SMAD3 reporter, GFP fluorescence, 18 h; TGF-beta stimulated, 500 pg/mL final; Potency, µM (titrated, usually from 46.1 µM), inactives show top-dose activity, negative = inhibition, hits mostly inhibitors; AID 588855, 2011; note: potency is the fitted concentration of half-maximal effect; % is set by controls: 0 for no effect and ±100 for the full control effect; nearly all actives have a fitted effect of over 65% in size
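HEPG2 CAGA-GFP reporter cells (1000/well, DMEM with 1% FBS) received compounds, then recombinant TGF-beta at 500 pg/mL final for 18 hours at 37 degrees C. Per-cell GFP summed per well was normalised to unstimulated and stimulated DMSO controls before curve fitting.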
Numbers without * were called inactive; i = inactive; ? = inconclusive; · = not tested or not shown; ! = not confirmed by another sample; [ ] = remark or other dose. Unless noted, calls come from the whole dose curve; as a rule, active = well fitted curve in the direction sought with a large enough effect; inconclusive = small, poorly fitted or top-dose-only effect, or another doubt; inactive = no such curve, though single readings can be large; an effect the other way counts as inactive or inconclusive.

SMILES | ATXN viability | ATXN2 expr inh | HepG2 tox | CtBP-E1A blk | Six1-Eya2 blk | TGFb inhibitor
CCOC(=O)c1ccc(NC(=O)Cn2nc(SC)c(S(=O)(=O)c3ccc(Cl)cc3)c2N)cc1 | ? | ? | -34% | · | · | 5µM*
CC(C)c1ccc(OCC(=O)NC2CC(C)(C)NC(C)(C)C2)c(Br)c1 | i | -17% | 11µM* | 4 | 0 | ?
NC(=O)N/N=C/c1c(O)ccc2oc3c(c12)CCCC3 | i | ? | 1% | -18 | -20 | 10µM*
CC1CCN(c2ncnc3c2cnn3Cc2ccc(Cl)cc2)CC1 | i | 5% | -7% | 4 | 4 | 4%
Cc1cccc(C)c1-c1ccc(CN2C(CC(C)C)C(=O)N(Cc3cn(CC4CCCCC4)nn3)CCS2(=O)=O)cc1 (stereo not drawn) | 35µM* | ? | 11µM* | -4 | -4 | ?
CCn1ccc(NS(=O)(=O)c2ccc(N)cc2)nc1=O | i | 1% | · | · | · | ·
NNC(=O)c1sc2cc(C(F)(F)F)cnc2c1-c1cccnc1 | i | -9% | 25% | 2 | 2 | 0%
CCN1CCN(Cc2ccc(NC(=O)c3cc(NC(=O)c4cc(-c5ccc(OC)cc5)n[nH]4)cc(OC)c3)cc2C(F)(F)F)CC1 | 18µM* | 14µM* | -112% | -6 | -13 | ?
C=C[C@@H]1c2c(F)cccc2N(S(=O)(=O)c2ccc(C)cc2)[C@H](c2ccc(OC(C)=O)cc2)C1(C#N)C#N | 32µM* | ? | -90% | -3 | -5 | ?
O=C1[C@H](Oc2ccccc2)[C@@H](c2ccncc2)N1c1ccncc1 | i | 10% | -3% | 7 | 10 | -8%
COc1ccc([N+](=O)[O-])c(S(=O)(=O)c2ccccc2)n1 | · | 12µM* | 14µM* | 4 | 3 | 3.2µM*
COc1ccc(CC(=O)N/N=C/C=C/c2ccc3c(c2)OCO3)cc1OC | i | -25% | 76% | -18 | -69* | 0%
O=C(Nc1ccc(S(=O)(=O)N2CCOCC2)cc1)c1cc(Cl)ccc1NS(=O)(=O)c1ccc(Cl)s1 | 16µM*! | -12% | · | · | · | ·
CC1(C)COCN1S(=O)(=O)c1ccc(C(=O)Nc2nnc(-c3ccc(Cl)s3)o2)cc1 | ? | 7.9µM* | -5% | -10 | -5 | -9%
COc1ccc(C)cc1NC(=O)CSc1nc(=O)n(Cc2cccnc2)c2c1CCC2 | i | -7% | -14% | · | · | -23%
CSc1oc(-c2ccc(F)cc2)nc1S(=O)(=O)c1ccc(Br)cc1 | i | 4% | 0% | · | · | 0%
COc1cccc(/C=C/C(=O)Nc2ccc3nc4n(c(=O)c3c2)CCCC4)c1OC | i | ? | -43% | -78* | ? | 0%
COc1ccc(-c2cn(Cc3ccc(C(=O)c4ccccc4)cc3)nn2)cc1 | ? | 24% | -30% | -26 | -12 | 10µM*
CCn1cc(CN2Cc3ccccc3OC(c3ccccc3OC)C2)c(C)n1 (stereo not drawn) | i | · | · | · | · | ·
Cc1ccccc1C(=O)Nc1ccc(C(=O)OCc2cc(=O)n3nc(C(C)C)sc3n2)cc1 | · | · | -2% | · | · | 0%
Cn1c(SCC(=O)N2CCCCC2)nc2c([nH]c3ccccc32)c1=O | i | -4% | 0% | 2 | -1 | 3%
CCOc1cc(/C=N/N=C(N)N)ccc1OCc1ccc(Cl)cc1 | 32µM* | ? | -95% | 7 | -2 | ?
Cc1cccc2sc(N(Cc3cccnc3)C(=O)CCS(=O)(=O)c3ccccc3)nc12 | · | · | 20µM* | · | · | 11µM*
Cc1ccc(/C=C/C(=O)c2ccccc(=O)c2O)c(C)c1 | ? | ? | -58% | 3 | -11 | 13µM*
COc1ccccc1N1CCN(C(=O)CN2C(=O)COc3ccc(S(=O)(=O)N4CCCC4)cc32)CC1 | i | 3% | -26% | · | · | 1%
SMILES | ATXN viability | ATXN2 expr inh | HepG2 tox | CtBP-E1A blk | Six1-Eya2 blk | TGFb inhibitor
CC(=O)OCCNc1cc(SC(C)C)c2nonc2c1[N+](=O)[O-] | i | -16% | 1% | -2 | -2 | 8%
CC(Nc1cccc2ccccc12)C(=O)N/N=C/c1ccc([N+](=O)[O-])cc1 (stereo not drawn) | i | -12% | -25% | -18 | -22 | ?
O=C1/C(=C/c2cccnc2)CC/C1=C\c1cccnc1 | ? | ? | -13% | 1 | 0 | 7%
COc1ccc(Nc2c(-c3cccc(O)c3)nc3cnccn23)cc1 | i | 6% | -10% | · | · | 6.3µM*
O=C(Nc1nc(-c2ccccn2)cs1)C1CC1 | ? | -10% | -29% | -72* | ? | 0%
CCOc1ccc(/C=N/NC(=O)C(=O)N2CCCCCC2)c2ccccc12 | ? | ? | -56% | -6 | -6 | 7.9µM*
COc1ccccc1-c1noc(CCCC(=O)N2CCOCC2)n1 | i | · | 7% | · | -3 | 1%
COc1ccc(NC(=O)c2cc3c(-c4ccccc4F)nn(C)c3s2)c(OC)c1 | i | -20% | -4% | · | · | 2%
O=C(N/N=C/c1cccc2nccnc12)c1ccncc1 | i | -26% | 12% | -89* | -68* | -20%
Cc1ccc(NC(=S)N(CCCN2CCCC2)Cc2cccn2Cc2ccc(Cl)cc2)cc1Cl | ? | ? | 1% | 10 | -6 | -4%
CC1=C(C(=O)OCc2ccccc2)N2C(=O)[C@@H](NC(=O)OCc3ccccc3)[C@H]2SC1 | · | · | 3% | · | · | -20%
Cc1onc(-c2ccccc2)c1C(=O)NC(=S)NNC(=O)c1ccccc1O | i | ? | -14% | 7 | -85* | -26%
Clc1ccc(CN2CCc3c([nH]c4ccccc34)C2)cc1Cl | ? | · | -116% | · | -6 | 18µM*
Nc1nc(Nc2ccc(Cl)cc2)nc2ccccc12 | i | 45% | -48% | 7 | 8 | 18µM*
Oc1ccc(C[C@H]2CN([C@@H](Cc3ccccc3)CN3CCCC3CN3C(=S)NC[C@@H]3Cc3ccccc3)C(=S)N2CC2CCCCC2)cc1 (stereo partly drawn) | ? | -33% | · | -12 | -11 | ·
Cc1occc1C(=O)Nc1cccc(-c2nc(CNC(=O)c3ccc(N4CCCCC4)cc3)c(C)o2)c1 | i | · | · | · | · | ·
